The results in this text go back to PubChem BioAssay (EPA / NIEHS).

Results filed as inconclusive are left out. Active and inactive are the calls of the source. The calls were made as follows: active = hit-call score of the fitted dose curve at least 0.9, where 1 is the maximum; inconclusive = response in the unintended direction; inactive = score below 0.9.

Chain of Retinoic acid receptor alpha (Homo sapiens) (P10276 whole entry, looked up): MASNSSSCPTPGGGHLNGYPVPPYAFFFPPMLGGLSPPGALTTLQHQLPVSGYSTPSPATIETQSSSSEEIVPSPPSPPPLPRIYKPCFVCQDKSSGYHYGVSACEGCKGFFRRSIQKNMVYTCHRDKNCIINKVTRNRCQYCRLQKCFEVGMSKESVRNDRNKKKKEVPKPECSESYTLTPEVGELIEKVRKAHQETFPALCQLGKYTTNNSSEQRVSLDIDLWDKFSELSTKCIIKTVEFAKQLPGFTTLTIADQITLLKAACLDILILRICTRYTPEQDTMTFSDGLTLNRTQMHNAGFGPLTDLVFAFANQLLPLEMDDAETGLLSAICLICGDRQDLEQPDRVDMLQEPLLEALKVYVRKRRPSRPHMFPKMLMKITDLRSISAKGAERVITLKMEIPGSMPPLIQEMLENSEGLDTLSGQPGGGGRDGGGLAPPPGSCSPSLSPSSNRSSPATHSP
Chain of human Thyroid Receptor Alpha (TRa), THRA (gene 7067) (P10827 whole entry, looked up): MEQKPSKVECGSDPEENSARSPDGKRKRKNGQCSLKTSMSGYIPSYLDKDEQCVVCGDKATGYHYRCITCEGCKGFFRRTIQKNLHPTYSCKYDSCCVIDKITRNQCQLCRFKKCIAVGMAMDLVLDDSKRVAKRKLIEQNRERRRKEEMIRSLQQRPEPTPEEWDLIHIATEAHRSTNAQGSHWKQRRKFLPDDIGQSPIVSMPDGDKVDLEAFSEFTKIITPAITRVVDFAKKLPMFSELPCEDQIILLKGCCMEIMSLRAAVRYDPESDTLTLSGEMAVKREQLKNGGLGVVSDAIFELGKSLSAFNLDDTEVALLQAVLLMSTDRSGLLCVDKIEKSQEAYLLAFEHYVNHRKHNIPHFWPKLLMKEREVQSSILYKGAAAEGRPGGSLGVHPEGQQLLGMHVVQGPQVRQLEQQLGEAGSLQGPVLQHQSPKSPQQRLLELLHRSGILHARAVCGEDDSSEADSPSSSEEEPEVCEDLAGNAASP
Chain of PGR (gene 5241) (P06401 whole entry, looked up): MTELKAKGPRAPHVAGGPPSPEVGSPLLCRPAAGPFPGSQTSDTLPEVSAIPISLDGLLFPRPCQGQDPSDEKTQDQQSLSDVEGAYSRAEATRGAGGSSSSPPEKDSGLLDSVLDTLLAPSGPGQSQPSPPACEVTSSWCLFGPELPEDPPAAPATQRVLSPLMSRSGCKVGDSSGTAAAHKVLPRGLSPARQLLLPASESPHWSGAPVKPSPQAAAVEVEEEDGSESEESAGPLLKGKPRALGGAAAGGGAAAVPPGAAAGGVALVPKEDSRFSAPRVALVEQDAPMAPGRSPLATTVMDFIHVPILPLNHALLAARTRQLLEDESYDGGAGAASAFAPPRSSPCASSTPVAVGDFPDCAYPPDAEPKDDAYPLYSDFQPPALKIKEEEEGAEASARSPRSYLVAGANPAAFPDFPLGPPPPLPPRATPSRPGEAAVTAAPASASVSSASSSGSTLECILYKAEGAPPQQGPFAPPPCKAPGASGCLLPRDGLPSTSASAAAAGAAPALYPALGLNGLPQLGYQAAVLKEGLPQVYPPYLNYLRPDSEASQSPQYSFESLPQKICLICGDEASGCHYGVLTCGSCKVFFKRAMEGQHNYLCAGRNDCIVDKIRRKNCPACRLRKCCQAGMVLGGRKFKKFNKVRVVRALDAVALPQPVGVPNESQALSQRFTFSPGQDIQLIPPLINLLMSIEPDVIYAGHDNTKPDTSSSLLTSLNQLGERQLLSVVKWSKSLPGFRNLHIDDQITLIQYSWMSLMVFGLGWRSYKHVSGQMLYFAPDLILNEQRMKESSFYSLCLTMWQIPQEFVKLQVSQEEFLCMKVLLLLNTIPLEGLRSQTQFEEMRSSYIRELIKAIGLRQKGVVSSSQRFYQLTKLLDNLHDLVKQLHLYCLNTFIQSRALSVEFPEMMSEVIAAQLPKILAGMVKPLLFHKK

The first test deals with PGR (gene 5241) (UniProt P06401). In words: NVS_NR_hPR: NovaScreen (NVS) Nuclear Receptor Binding Assay for human Progestron Receptor (PR) (AID 2283360).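 Also: active means loss of bound radioligand signal versus DMSO baseline.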 The method in brief:
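Competitive displacement of a labelled radioligand from T47D-derived receptor protein is measured in a cell-free format. Initial testing uses 25 uM in duplicate, with positive and negative controls on every plate.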
As to `CS(=O)(=O)c1ccc(C2=C(c3ccccc3)C(=O)OC2)cc1`, the call was inactive.

For `CCC(C)c1cc([N+](=O)[O-])cc([N+](=O)[O-])c1OC(=O)OC(C)C` (stereo not given), the outcome was inactive.

`ClC(c1ccccc1)(c1ccccc1)c1ccccc1`: the compound was called inactive.

Consider `C=C(C)C(=O)OCCOCCOCCOC(=O)C(=C)C`, for which the outcome was inactive.

As for `CN(c1nccc(=O)[nH]1)C1CCN(c2nc3ccccc3n2Cc2ccc(F)cc2)CC1`, the compound was called inactive.

On to `COc1ccc(CCN2CCC(Nc3nc4ccccc4n3Cc3ccc(F)cc3)CC2)cc1`, for which the compound was called inactive.

In the next test the target is Retinoic acid receptor alpha (Homo sapiens) (UniProt P10276). Briefly: NVS_NR_hRARa_Agonist: NovaScreen (NVS) Nuclear Receptor Binding Assay for human Retinoic Acid Alpha Receptor Agonism (RAR) (AID 2283361). The method in brief:
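Compounds screened at 25 uM, duplicate, then in concentration series if active. Detection: TR-FRET gain of signal versus DMSO after 2 h with cell-free extracted RARα.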
In the case of `[O-]n1ccccc1=S.[O-]n1ccccc1=S.[Zn+2]`, the result was inactive.

What is called AC50 is the concentration giving half of the maximal activity seen. In the case of `Cc1cc(S(=O)(=O)O)ccc1N=Nc1c(O)ccc2ccccc12`, the AC50 is 23.5 µM (active).

For `Cc1cc(=O)oc2cc(N(C)C)ccc12`, the AC50 is 14.6 µM (active).

Turning to `CCCCC(CC)COC(=O)c1ccc(O)cc1` (stereo not given), the compound was called inactive.

As to `O=C(CC(=O)c1ccccc1)c1ccccc1`, the call was inactive.

The next test deals with human Thyroid Receptor Alpha (TRa), THRA (gene 7067) (UniProt P10827). In words: NVS_NR_hTRa_Antagonist: NovaScreen (NVS) Nuclear Receptor Binding Assay for human Thyroid Receptor Alpha Antagonism (TRa) (AID 2283362).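 Also: activity is loss of signal relative to DMSO baseline.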 In outline:
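Actives from a duplicate 25 uM single-point screen were retested in concentration series. The cell-free antagonist-format binding assay was read by AlphaLISA chemiluminescence at 1 h, scored as signal loss relative to DMSO.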
`[O-]n1ccccc1=S.[O-]n1ccccc1=S.[Zn+2]`: the AC50 is 1.1 µM (active).

Regarding `Cc1cc(S(=O)(=O)O)ccc1N=Nc1c(O)ccc2ccccc12`, the AC50 is 17.6 µM (active).

On to `OC[C@H]1O[C@@H]2O[C@H]3[C@H](O)[C@@H](O)[C@@H](O[C@H]4[C@H](O)[C@@H](O)[C@@H](O[C@H]5[C@H](O)[C@@H](O)[C@@H](O[C@H]6[C@H](O)[C@@H](O)[C@@H](O[C@H]7[C@H](O)[C@@H](O)[C@@H](O[C@H]8[C@H](O)[C@@H](O)[C@@H](O[C@H]9[C@H](O)[C@@H](O)[C@@H](O[C@H]1[C@H](O)[C@H]2O)O[C@@H]9CO)O[C@@H]8CO)O[C@@H]7CO)O[C@@H]6CO)O[C@@H]5CO)O[C@@H]4CO)O[C@@H]3CO`, for which the compound was classed as inactive.

For the compound `Oc1ccc2cc(SSc3ccc4cc(O)ccc4c3)ccc2c1`, the compound was classed as inactive.

Regarding `COc1ccccc1N=Nc1c(S(=O)(=O)O)cc2cc(S(=O)(=O)O)cc(NC(C)=O)c2c1O`, the AC50 was 8.29 µM (active).

Turning to `Nc1ccc2cc(S(=O)(=O)O)cc(O)c2c1N=Nc1ccccc1C(F)(F)F`, the AC50 was 20 µM (active).

On to `CC(CN=Cc1ccccc1O)N=Cc1ccccc1O` (stereo not given), for which the outcome was inactive.

For the compound `CC1(C)C(=O)N(Cl)C(=O)N1Br`, the call was inactive.

With `CCOc1ccc(N=Nc2ccc(C=Cc3ccc(N=Nc4ccc(OCC)cc4)cc3S(=O)(=O)O)c(S(=O)(=O)O)c2)cc1`, the AC50 was 14.1 µM (active).
